# Measured values reported in PubChem BioAssay AID463173 (ICCB-Longwood Screening Facility, Harvard Medical School, 2010).
# In all, about 52,000 compounds went through this assay and about 4,300 (8.3%) were called active. The full list was thinned out, with actives kept by preference. Unmarked numbers belong to inactive results. No stated cut-off is given here; in the data, active means survival mostly below about 52% (no sharp cut-off); inactive means mostly above about 56%.
# Test system: DeltatarO mutant
# Assay: S. aureus survival, RN4220 and DeltatarO strains – OD600, teichoic acid synthesis inhibitors, primary screen (AID 463173)
# Settings: S. aureus RN4220 wild type/DeltatarO growth, OD600, 18 h, hits give low values, screened at 18.75 µg/mL (by protocol)
row,Compound,survival
1,COc1ccc(C)cc1NC(=O)Cn1c(=O)n(Cc2nc(C)no2)c(=O)c2ccccc21,79%
2,Cc1cc(-c2ccc(C)c(S(=O)(=O)Nc3cccc(C)n3)c2)on1,75%
3,COc1ccc(-c2nc(CSCC(=O)NCCc3ccc(OC)c(OC)c3)c(C)o2)cc1,79%
4,COc1ccc(-c2cc(C(=O)NCCc3ccccc3)c3cc(C(C)C)ccc3n2)cc1,76%
5,CC(C)CCOc1ccc(Cn2c(=O)oc3ccccc32)cc1,127%
6,COc1ccccc1-c1cc(C(=O)Nc2sc3c(c2C#N)CCCC3)no1,130%
7,Cc1c(CNC2CCCCC2)c(C(=O)O)c(C)n1Cc1ccccc1F,88%
8,CC(C)c1ccc(N2C(=O)CS(=O)(=O)C23C(=O)N(Cc2cccc(F)c2)c2ccccc23)cc1 (centres undefined),69%
9,O=C(Cn1ncc2c3ccccc3n(Cc3ccccc3F)c2c1=O)N1CCCCCC1,70%
10,COc1ccc(-c2nc3ccccc3s2)cc1NC(=O)COc1cccc(C)c1,16% (active)
11,Cc1c(Cl)cccc1NC(=O)NCCOCCn1c(=O)oc2ccccc21,51%
12,COc1ccc(O)c(C2Nc3ccccc3-n3c(-c4ccccc4)c4c(=O)n(C)c(=O)n(C)c4c32)c1 (centres undefined),3% (active)
13,COc1cc2nc(NCc3ccc(C)cc3)n3nc(-c4ccccc4)nc3c2cc1OC,61%
14,O=C(NCc1ccccc1Cl)c1ccc(Cn2c(SCc3ccccc3)nc3cccnc32)cc1,72%
15,Cc1ccc(OCCSc2nc3ccccc3n2CC(=O)N2CCCCC2)cc1C,46% (active)
16,COc1ccc(OC)c(S(=O)(=O)NCCc2sc(-c3ccc(C)cc3)nc2C)c1,94%
17,O=C(NCCCN1CCN(c2ccc(F)cc2)CC1)Nc1ccc(Cl)cc1,72%
18,CCc1ccc(OCC(=O)N(Cc2ccc(C(C)C)cc2)C2CCS(=O)(=O)C2)cc1 (centres undefined),23% (active)
19,CC1CCCCN1C(=O)CSc1nnc(-c2ccccc2Cl)o1 (centres undefined),74%
20,N#CC1=C(N)OC2=C(CCc3ccccc32)C1c1ccccc1 (centres undefined),2% (active)
21,COc1ccc(N2CC(NC(=O)c3ccco3)CC2=O)cc1 (centres undefined),58%
22,COc1ccc(OC)c(NC(=O)C(C)n2nc(C)c3c(C)n(-c4ccccc4)nc3c2=O)c1 (centres undefined),93%
23,Cc1ccc(NS(=O)(=O)c2ccc3[nH]c4c(c3c2)CCCCCC4)cc1Cl,72%
24,O=c1[nH]c(SCc2ccc(Br)cc2)nc2c1CCCC2,52%

row,Compound,survival
1,COc1ccc(OC)c(NC(=O)Cn2c(=O)n(Cc3nc(C)no3)c(=O)c3ccccc32)c1,90%
2,Cc1ccc(C(=O)OCc2cc(=O)n3nc(-c4cccs4)sc3n2)cc1,95%
3,COC(=O)c1ccccc1NC(=O)Cn1ncc2c(C)n(Cc3ccc(F)cc3)c(C)c2c1=O,52%
4,Cc1nc(N2CCCC2)c2c(C(=O)Nc3ccc(Br)cc3F)c(C)oc2n1,25% (active)
5,Cc1ccc(C)c(N2CCN(C(=O)c3cccc(-n4c(C)nc5cccnc54)c3)CC2)c1,78%
6,O=C(NCC12CC3CC(CC(C3)C1)C2)c1cc2nc(-c3ccc(Cl)cc3)cc(C(F)(F)F)n2n1,31% (active)
7,COc1ccc(OC)c(S(=O)(=O)N2CCC(c3ccncc3)CC2)c1,122%
8,COC(=O)CC1Oc2ccccc2-n2cc(-c3ccc(Cl)cc3)nc21 (centres undefined),69%
9,O=C1C(=O)N(C2CCN(C(=O)c3ccccc3Cl)CC2)CCN1Cc1ccc(F)cc1,67%
10,COc1cc(Cl)c(C)cc1NC(=O)Cn1ncc2c3ccccc3n(Cc3ccccc3)c2c1=O,83%
11,COc1ccc(C2=CC(c3ccc(F)cc3)n3ncc(C(=O)Nc4ccc(C)cc4)c3N2)cc1 (centres undefined),106%
12,CCN(CC)c1ccc(NC(=O)CN2C(=O)c3cccnc3Sc3ccccc32)c(C)c1,-2% (active)
13,Cc1cccnc1Nc1nc(-c2cccnc2)cs1,48%
14,Cc1cccc(CNC(=O)c2cnc3c(-c4cccc(C)c4)c(C)nn3c2C)c1,17% (active)
15,COc1cc(NC(=O)CC2C(=O)N(c3cccc(C)c3)C(=O)N2Cc2cccs2)cc(OC)c1 (centres undefined),66%
16,Cc1ccc(C(=O)CSc2nc(-c3ccccc3)nc3c2CCCC3)cc1,36% (active)
17,COC(=O)C1CCN(C(c2ccccc2)c2sc3nc(-c4ccco4)nn3c2O)CC1 (centres undefined),57%
18,Cc1ccc(NS(=O)(=O)c2c(C(=O)N3CCCCCC3)c(C)n(C)c2C)cc1F,83%
19,CCCCN(CCCC)S(=O)(=O)c1ccc2oc(C(=O)NCc3ccccc3)c(C)c2c1,99%
20,CCOC(=O)CSc1nnc2n(-c3ccccc3)c(=O)c3c4c(sc3n12)COC(C(C)C)C4 (centres undefined),74%
21,CCc1ccc(CNC(=O)c2ccc(NC(=O)N3CC(C)Sc4ccccc43)cc2)cc1 (centres undefined),64%
22,CC(=O)N1Cc2ccccc2C(C)CC12CCCC2 (centres undefined),119%
23,O=C(Nc1nnc(N2CCCCCC2)s1)Nc1ccccc1C(F)(F)F,80%
24,COc1ccc(CCNC(=O)C(=O)NCC(c2ccco2)S(=O)(=O)c2ccc(C)cc2)cc1 (centres undefined),134%

row,Compound,survival
1,COc1nnc(-c2ccc(N3CCCCC3)c(NC(=O)c3ccccc3Cl)c2)c2ccccc12,-1% (active)
2,COc1ccc(-c2csc3nc(-c4ccc(F)cc4)oc(=O)c23)cc1OC,48% (active)
3,COc1ccc(N(Cc2nnc3n2CCCCC3)C(=O)Nc2cccc(C)c2)cc1Cl,81%
4,CCS(=O)(=O)c1ncc(Cl)c(C(=O)N2CCN(c3ccc(OC)cc3)CC2)n1,68%
5,Cc1c(NC(=O)c2ccc(OC(C)C)cc2)cccc1-c1nc2ncccc2o1,47%
6,Cc1oc(-c2cccc(Cl)c2)nc1CSc1nnc(C)n2c1cc1occc12,79%
7,COc1ccc(OCC(=O)OCc2cc(=O)n3cc(C)sc3n2)cc1,6% (active)
8,O=C1CC(c2cccc(O)c2)c2c(nc(SCc3ccccc3F)[nH]c2=O)N1 (centres undefined),106%
9,CCC(=O)N1CCc2cc(Br)cc(S(=O)(=O)N3CCC(C(=O)NC(C)(C)C)CC3)c21,84%
10,CC(Nc1ccc(-c2nc(-c3ccco3)no2)cc1[N+](=O)[O-])c1ccccc1 (centres undefined),100%
11,CCCCC(CC)Cn1c(Oc2ccccc2)nc2c1c(=O)n(C)c(=O)n2C (centres undefined),-15% (active)
12,O=C(Nc1c(C(=O)N2CCN(c3ccc(F)cc3)CC2)oc2ccccc12)c1ccco1,74%
13,COc1ccccc1CNC(=O)C1CCN(c2nnc(C)c3c(C)n(-c4ccccc4)nc23)CC1,104%
14,CCN(CC)S(=O)(=O)c1ccc(C(=O)NCCSc2c(-c3ccc(F)cc3)[nH]c3ccccc23)cc1,69%
15,Cc1ccc(NC(=O)N2CCc3c(sc4c3CCCC4)C2c2ccccc2)cc1F (centres undefined),102%
16,CCC(=O)C1=C(c2cccc([N+](=O)[O-])c2)N(C(=O)CC)n2c(nnc2C2CCCCC2)S1,91%
17,CN(c1ccccc1)S(=O)(=O)c1nnc(NC(=O)c2ccccc2)s1,32% (active)
18,O=C(NCc1ccc(Cl)cc1)C1CCN(C(=O)c2cnn(-c3ccccc3)c2-n2cccc2)CC1,65%
19,Cc1ccc(CN2c3ccccc3-c3nc(SCC(=O)NCc4ccccc4)ncc3S2(=O)=O)cc1,17% (active)
20,CCCCc1ccc(NC(=O)CSc2nc(=O)[nH]c3c2CCCC3)cc1,74%
21,COc1ccc(C(=O)Nc2ccc(NC(=O)c3ccco3)cc2)cc1OC,71%
22,COc1cccc(Cn2c(SCC(=O)N3CCN(c4ccc(F)cc4)CC3)nc3ccccc32)c1,66%
23,CC(=O)OC(COc1ccccc1)Cn1cnc2cc(C)c(C)cc21 (centres undefined),140%
24,COc1cc(C2C(C(=O)c3ccco3)=C(O)C(=O)N2CCc2ccccc2)ccc1O (centres undefined),86%

row,Compound,survival
1,CCOC(=O)CSc1nc2c([nH]c3ccccc32)c(=O)n1-c1ccc(OCC)cc1,99%
2,COc1ccccc1CNC(=O)C1CCCN(c2nc3ccccc3n3cccc23)C1 (centres undefined),53%
3,COc1ccc(-c2cc(C(=O)Nc3c(C)n(C)n(-c4ccccc4)c3=O)no2)cc1OC,59%
4,O=C(NCc1ccccc1Cl)c1ccc(Cn2c(=O)c3cccn3c3cccnc32)cc1,103%
5,COc1cccc(N2CCN(c3ccc4nnc(CCC(=O)O)n4n3)CC2)c1,89%
6,COCCNC(=O)c1c(NC(=O)c2cc(=O)c3cc(Cl)ccc3o2)sc2c1CCCC2,49%
7,COc1cc(-c2ccno2)ccc1S(=O)(=O)N1CCN(c2cccc(Cl)c2)CC1,-1% (active)
8,CCN(C(=O)Cn1cnc2c1c(=O)n(C)c(=O)n2C)c1ccccc1C,87%
9,CC(=O)c1cccc(NC(=O)C(C)n2c(=O)cc(-c3ccccc3)c3c(C)nn(C)c32)c1 (centres undefined),102%
10,CCCNC(=O)c1ccc2c(c1)nc(C)n2-c1cccc(C)c1,83%
11,CCOc1ccccc1NC(=O)Cn1c(=O)n(Cc2ccccc2)c(=O)c2c(C)c(C)sc21,66%
12,Cc1cc(C)n(-c2nc3ccccc3nc2Nc2cccc(C)c2C)n1,21% (active)
13,CCOc1ccc(C(=O)Nc2cc(-c3nc4ccccc4o3)ccc2C)cc1Cl,51%
14,Cc1n[nH]c(C)c1S(=O)(=O)N(CC(=O)NCc1ccccc1Cl)c1ccc(C(C)C)cc1,52%
15,CC(C(=O)NCc1ccccc1)N1Cc2ccccc2C1=O (centres undefined),95%
16,CCOC(=O)c1ccc(NC(=O)CC2C(=O)OCCN2CC)cc1 (centres undefined),61%
17,N#Cc1cc2c(nc1SCC(=O)N1CCOCC1)CCC2,97%
18,COC(=O)c1ccc(NC(=O)c2cc(=O)c3ccc(C)cc3o2)cc1,96%
19,Cn1c(C(=O)Nc2cccc(C(F)(F)F)c2)cc2c(=O)n3ccccc3nc21,98%
20,COc1ccc(NC(=O)c2c(C)oc3ccc(O)c(CN4CCC(C)CC4)c23)cc1Cl,55% (active)
21,CCOc1ccc(CCNC(=O)CCCn2nc(C)c3sc4ccccc4c3c2=O)cc1,72%
22,Cc1ccc(NC(=O)CSc2nnc(-c3ccc([N+](=O)[O-])cc3)o2)c(C)c1,73%
